The text below walks through data of PubChem BioAssay (NCI).

This is part of a sample that, as a whole, favours compounds with a hit. Of some 83,000 tested, about 20% had one in any assay.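 Activity criterion: percent growth below 10, measured after cells in 96-well plates were exposed to a single compound concentration for 48 hours.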 A number with no mark means an inactive call. The source made the active and inactive calls.

Test in all cases: NCI-60 one-dose screen, 48 h (100 = growth as untreated, 0 = no growth, -100 = all killed)
Holding throughout (conditions): 10 µM

The test system of assay [1] is DU-145 prostate.
Assay [2] has as its system K-562 leukemia.
In assay [3] the test system is MALME-3M melanoma.
For assay [4], the system named is MDA-MB-231 breast.
Assay [5] has as its system RXF 393 renal.
The subject of assay [6] is SF-268 CNS.
Assay [7] deals with SF-295 CNS.
Assay [8] has as its system SF-539 CNS.
Assay [9] relates to UACC-257 melanoma.
The subject of assay [10] is M14 melanoma.
For assay [11], the system named is HCT-15 colon.
The test system of assay [12] is HT29 colon.
Assay [13] relates to SNB-75 CNS.
Assay [14] concerns SNB-19 CNS.
The test system of assay [15] is U251 CNS.
Assay [16] concerns PC-3 prostate.
The subject of assay [17] is SK-MEL-5 melanoma.
The test system of assay [18] is UACC-62 melanoma.
Assay [19] concerns LOX IMVI melanoma.
Assay [20] concerns SK-MEL-28 melanoma.

Take `CCN(CCCNC(=O)Cc1cc(=O)oc2cc(N(C)C)ccc12)CCNc1ccnc2cc(Cl)ccc12`: the growth in [1] was 109%; in assay [2] it was 0.722% (active); in assay [3], 88.2%; in assay [4] it was 78.7%; in assay [5], 74.6%; in assay [6], 92.1%. The growth in assay [7] is 80.5%; in [8], 25.2%; in [9], 41.9%; in assay [10] it was 11.5%; in assay [11] it was 83.2%; in assay [12], 18.6%. Besides, the growth in [13] was 88.6%; in assay [14], 91.5%; in [15], 58.9%; in assay [16] it was 78.7%; in assay [17], 76.2%; in [18], 98.7%. The growth in assay [19] was 66.4%; in [20], 85%.
Regarding `CCCCCCN=C(N)CCCCCCCCCCC(N)=NCCCCCC`, the growth is 58.5% in assay [1]; 13.5% in assay [2]; 44.9% in assay [3]; 32.1% in assay [4]; 35.8% in assay [5]; 28.8% in assay [6]. The growth in assay [7] is 41%; in assay [8], 29.3%; in [9], 79.8%; in [10], 23.2%; in assay [11] it was 31.8%; in [12] it was 14%. Moreover, the growth in assay [13] is 23.8%; in assay [14], 18.4%; in assay [15], 14.8%; in [16] it was 23.8%; in assay [17], 20%; in assay [18] it was 40.9%. The growth is 37.2% in [19] and 55.8% in assay [20].
In the case of `COc1ccc(C2C=C(c3ccc(Cl)c(Cl)c3)N=C3SC(C)=CN32)cc1` (stereo not given), the growth in assay [1] was 100%; in [2] it was 83.2%; in [3] it was 90.2%; in assay [4], 101%; in [5], 83%; in assay [6] it was 97.2%. Also, the growth in assay [7] was 87.3%; in [8] it was 95.7%; in [9], 109%; in assay [10], 97.3%; in assay [11], 85.5%; in assay [12], 71.1%. Besides, the growth is 89.8% in assay [13]; 96.6% in assay [14]; 84.2% in assay [15]; 90.5% in [16]; 93.6% in assay [17]; 92.1% in assay [18]. In addition, the results for the growth in assay [19] and in assay [20] were 83.4% and 104%, respectively.
For `CCCc1c(C)nc2scc(-c3ccc(Cl)cc3)n2c1=O`, the growth was 105% in assay [1]; 99.3% in [2]; 116% in assay [3]; 109% in [4]; 92.7% in [5]; 98.3% in assay [6]. For the same molecule, the growth in assay [7] was 105%; in assay [8], 101%; in assay [9], 110%; in [10], 107%; in assay [11], 101%; in assay [12] it was 101%. The growth in assay [13] was 97.9%; in [14], 105%; in [15], 97.2%; in assay [16] it was 97.3%; in assay [17] it was 99.1%; in [18] it was 100%. Further, the growth in [19] is 95.8%; in [20] it was 112%.
For `O=C(NC1CCCC1)c1ccc(N2CCC(NCc3cccc(C(F)(F)F)c3)CC2)cc1`, the growth in assay [1] is 91.2%; in assay [2], 38%; in assay [3], 70.3%; in assay [4] it was 78.1%; in [5] it was 79.1%; in [6], 90.3%. Also, the growth was 96.3% in [7]; 97.6% in [8]; 91.3% in assay [9]; 77.5% in [10]; 77.8% in assay [11]; 36.7% in [12]. Also, the growth is 85.3% in assay [13]; 105% in [14]; 82.9% in assay [15]; 83.3% in [16]; 79.5% in [17]; 104% in assay [18]. Besides, the growth is 89.7% in assay [19] and 108% in [20].
For `C#CCn1c(-c2cccc(OCCCCl)c2)nc2c1c(=O)n(C)c(=O)n2C`, the growth in assay [1] was 65.5%; in assay [2] it was 12.7%; in assay [3] it was 84.4%; in assay [4] it was 75.2%; in [5], 104%; in assay [6], 67.1%. In addition, the growth in [7] was 87.3%; in [8] it was 86%; in assay [9], 104%; in [10], 52.8%; in assay [11], 86.9%; in assay [12], 102%. Moreover, the growth in [13] is 89%; in assay [14], 97%; in assay [15], 90.7%; in assay [16], 26%; in assay [17] it was 61.4%; in assay [18], 46.2%. Also, the growth in assay [19] was 93.8%; in assay [20], 95.7%.
As to `O=C(O)CCCCSCCCCC(=O)O`, the growth is 120% in assay [1]; 97.7% in assay [2]; 101% in assay [3]; 107% in assay [4]; 111% in assay [5]; 107% in assay [6]. Further, the growth in assay [7] was 99.6%; in assay [8], 103%; in assay [9], 89.7%; in assay [10], 103%; in assay [11], 106%; in [12], 90.4%. The growth was 95.7% in [13]; 108% in assay [14]; 93.3% in assay [15]; 96.8% in assay [16]; 93.9% in assay [17]; 109% in assay [18]. Further, the growth in assay [19] is 109%; in assay [20] it was 114%.
For the molecule `N#Cc1c2c([nH]c(=O)c1C(N)=O)CCCCC2`, the growth was 115% in assay [1]; 113% in assay [2]; 90.5% in [3]; 102% in [4]; 108% in assay [5]; 103% in [6]. Further, the growth was 101% in assay [7]; 95.1% in assay [8]; 96.7% in [9]; 95.6% in assay [10]; 105% in [11]; 105% in assay [12]. Besides, the growth in assay [13] is 104%; in assay [14] it was 99%; in assay [15], 98.3%; in assay [16], 103%; in assay [17], 95.8%; in assay [18], 88.3%. Also, the results for the growth in assay [19] and in assay [20] were 101% and 106%, respectively.
As to `CS(=O)(=O)Nc1ccc(Nc2c3ccccc3nc3cc(Cl)ccc23)cc1`, the growth in assay [1] was 24.2%; in assay [2], 20.6%; in assay [3] it was 28.3%; in assay [4], 86.5%; in assay [5] it was 20.9%; in [6], 37.6%. The growth was -13.5% (active) in [7]; 30.7% in [8]; 48% in [9]; 36.6% in assay [10]; 39.6% in [11]; 22.4% in assay [12]. Further, the growth in assay [13] was 30.9%; in assay [14] it was 44.7%; in assay [15] it was 19.9%; in assay [16], 33.8%; in assay [17] it was 18.6%; in assay [18], 36.8%. In addition, the results for the growth in assay [19] and in [20] were 19.5% and 72.6%, respectively.
In the case of `CCCCOCCOCCOCc1cc2c(cc1Br)OCO2`, the growth is 107% in assay [1]; 94.7% in assay [2]; 94.8% in assay [3]; 97.1% in assay [4]; 108% in [5]; 103% in assay [6]. Further, the growth is 100% in assay [7]; 92.5% in assay [8]; 101% in [9]; 110% in assay [10]; 97.1% in [11]; 92.6% in assay [12]. The growth is 99.7% in assay [13]; 106% in assay [14]; 94.9% in assay [15]; 93.2% in assay [16]; 97.8% in assay [17]; 89.9% in assay [18]. The growth in assay [19] and in assay [20] was 106% each time.
